Test results: PubChem BioAssay (NCATS)
Records with an inconclusive call do not appear. Active and inactive are the calls of the source. The call rests on the fitted dose curve; in most records, active means well fitted cell-killing curve with a large enough effect; inconclusive means small, poorly fitted or top-dose-only effect, or effect the other way; inactive means no such curve, though single readings can be large or run the other way.

Key:
[1] = Quantitative High-Throughput drug screen in 47 multiple myeloma cell lines against the NCATS MIPE library collection: KMS28PE_JCRB cell viability assay (AID 1918983); further: nearly all actives have a fitted effect of over 35% in size
Outline: (§1)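 500 cells/well; MIPE 4.0 drugs pin-transferred; 48 h, 37C, 5% CO2. CellTiter-Glo, 5 min RT, luminescence. Controls: DMSO 100%, media 0%.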

[2] = Quantitative High-Throughput drug screen in 47 multiple myeloma cell lines against the NCATS MIPE library collection: KMS34_JCRB cell viability assay (AID 1918985); further: nearly all actives have a fitted effect of over 40% in size
Outline: as §1

[3] = Quantitative High-Throughput drug screen in 47 multiple myeloma cell lines against the NCATS MIPE library collection: OPM1_PLB cell viability assay (AID 1918989); further: nearly all actives have a fitted effect of over 40% in size
Outline: as §1

[4] = Quantitative High-Throughput drug screen in 47 multiple myeloma cell lines against the NCATS MIPE library collection: XG6_PLB cell viability assay (AID 1919865); further: nearly all actives have a fitted effect of over 40% in size
Outline: as §1

[5] = Quantitative High-Throughput drug screen in 47 multiple myeloma cell lines against the NCATS MIPE library collection: PE2_PLB cell viability assay (AID 1919869); further: nearly all actives have a fitted effect of over 35% in size
Outline: as §1

[6] = Quantitative High-Throughput drug screen in 47 multiple myeloma cell lines against the NCATS MIPE library collection: PCM6_Riken cell viability assay (AID 1919870); further: nearly all actives have a fitted effect of over 30% in size
Outline: as §1

[7] = Quantitative High-Throughput drug screen in 47 multiple myeloma cell lines against the NCATS MIPE library collection: RPMI8226_ATCC cell viability assay (AID 1919871); further: nearly all actives have a fitted effect of over 30% in size
Outline: as §1

[8] = Quantitative High-Throughput drug screen in 47 multiple myeloma cell lines against the NCATS MIPE library collection: OPM2_DSMZ cell viability assay (AID 1919872); further: nearly all actives have a fitted effect of over 30% in size
Outline: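 Myeloma cells (500 per well) were exposed to MIPE 4.0 compounds by pin transfer and incubated 48 hours at 37C, 5% CO2. Viability was read as ATP by CellTiter-Glo luminescence, normalised to DMSO (100%) and media-only (0%) wells.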

[9] = Quantitative High-Throughput drug screen in 47 multiple myeloma cell lines against the NCATS MIPE library collection: KMS11_JCRBsus cell viability assay (AID 1919873); further: nearly all actives have a fitted effect of over 50% in size
Outline: as §1

[10] = Quantitative High-Throughput drug screen in 47 multiple myeloma cell lines against the NCATS MIPE library collection: OCIMY7_PLB cell viability assay (AID 1918987); details: OCI-MY7 myeloma viability, CellTiter-Glo ATP, 48 h; viability (% of DMSO): at 45.8 µM (top of the series); further: nearly all actives have a fitted effect of over 65% in size
Outline: as §1

[11] = Quantitative High-Throughput drug screen in 47 multiple myeloma cell lines against the NCATS MIPE library collection: OCIMY5_PLB cell viability assay (AID 1918988); further: nearly all actives have a fitted effect of over 65% in size
Outline: as §1

[12] = Quantitative High-Throughput drug screen in 47 multiple myeloma cell lines against the NCATS MIPE library collection: SKMM1_PLB cell viability assay (AID 1919863); details: SKMM1 myeloma viability, CellTiter-Glo ATP, 48 h; viability: active compounds read low; further: nearly all actives have a fitted effect of over 35% in size
Outline: as §1

[13] = Quantitative High-Throughput drug screen in 47 multiple myeloma cell lines against the NCATS MIPE library collection: U266_ATCC cell viability assay (AID 1919864); further: nearly all actives have a fitted effect of over 35% in size
Outline: as §1

[14] = Quantitative High-Throughput drug screen in 47 multiple myeloma cell lines against the NCATS MIPE library collection: XG1_PLB cell viability assay (AID 1919866); further: nearly all actives have a fitted effect of over 35% in size
Outline: as §1

[15] = Quantitative High-Throughput drug screen in 47 multiple myeloma cell lines against the NCATS MIPE library collection: VP6_DJ cell viability assay (AID 1919867); further: nearly all actives have a fitted effect of over 40% in size
Outline: as §1

[16] = Quantitative High-Throughput drug screen in 47 multiple myeloma cell lines against the NCATS MIPE library collection: UTMC2_PLB cell viability assay (AID 1919868); details: CellTiter-Glo ATP luminescence, 48 h; viability (% of DMSO control): at 45.8 µM (top of the series); further: nearly all actives have a fitted effect of over 55% in size
Outline: as §1

[17] = Quantitative High-Throughput drug screen in 47 multiple myeloma cell lines against the NCATS MIPE library collection: KMS28BM_JCRB cell viability assay (AID 1919874); further: nearly all actives have a fitted effect of over 35% in size
Outline: as §1
Potency means the concentration at half of the fitted maximal effect.

C[C@@H](Cc1cc2c(c(C(N)=O)c1)N(CCCO)CC2)NCCOc1ccccc1OCC(F)(F)F
inactive: Potency [1] | Potency [2] | Potency [3] | Potency [4] | Potency [5] | Potency [6] | Potency [7] | Potency [8] | Potency [9]

CNC(=O)c1ccc(Nc2cc(Nc3ccccc3S(=O)(=O)C(C)C)c3cc[nH]c3n2)nc1
active: Potency [1] 9.35 µM | Potency [10] 0.833 µM | Potency [11] 4.69 µM | Potency [3] 1.66 µM | Potency [12] 18.7 µM | Potency [13] 1.48 µM | Potency [4] 0.662 µM | Potency [14] 0.296 µM | Potency [15] 0.526 µM | Potency [16] 0.418 µM | Potency [5] 1.18 µM | Potency [6] 1.18 µM | Potency [7] 18.7 µM | Potency [8] 7.43 µM | Potency [17] 1.32 µM

COC(=O)[C@@H]1CC2=CC(=O)CC[C@]2(C)[C@@]23O[C@@H]2C[C@@]2(C)[C@H](CC[C@@]24CCC(=O)O4)[C@@H]13
inactive: Potency [1] | Potency [2] | Potency [3] | Potency [13] | Potency [4] | Potency [14] | Potency [5] | Potency [6] | Potency [7] | Potency [9]

Cc1ccccc1C(=O)Nc1ccc(C(=O)N2CCCC(O)c3cc(Cl)ccc32)c(C)c1 (stereo unspecified)
inactive: Potency [1] | Potency [2] | Potency [3] | viability [12] 139% | Potency [13] | Potency [7] | Potency [8] | Potency [9] | Potency [17]

C[C@]12C=CC(=O)N[C@@H]1CC[C@H]1[C@H]3CC[C@@H](C(=O)Nc4cc(C(F)(F)F)ccc4C(F)(F)F)[C@@]3(C)CC[C@@H]12
active: Potency [1] 20.9 µM | Potency [10] 16.6 µM | Potency [11] 16.6 µM | Potency [4] 16.6 µM | Potency [14] 13.2 µM | Potency [6] 4.69 µM | Potency [8] 10.5 µM
inactive: Potency [13] | Potency [16] | Potency [9]

C[C@H](CCC(=O)O)[C@H]1CCC2C3C[C@H](O)[C@@H]4C[C@H](O)CC[C@]4(C)C3CC[C@@]21C (stereo partly specified)
active: Potency [14] 18.7 µM
inactive: Potency [1] | Potency [2] | Potency [3] | viability [12] 96.1% | Potency [13] | Potency [16] | Potency [5] | Potency [6] | Potency [7] | Potency [8] | Potency [17]

CCOC(=O)C=C[C@H](C[C@@H]1CCNC1=O)NC(=O)[C@@H](CC(=O)[C@@H](NC(=O)c1cc(C)on1)C(C)C)Cc1ccc(F)cc1
inactive: Potency [1] | Potency [2] | Potency [11] | Potency [14] | Potency [5] | Potency [6] | Potency [7] | Potency [8] | Potency [9]

O=C1CSC(=O)N1C(CCc1ccncc1)COc1ccc(-c2cccc([N+](=O)[O-])c2)cc1 (stereo unspecified)
active: Potency [1] 9.35 µM | Potency [10] 20.9 µM | Potency [11] 2.35 µM | Potency [3] 16.6 µM | Potency [13] 8.33 µM | Potency [4] 13.2 µM | Potency [15] 4.18 µM | Potency [5] 16.6 µM | Potency [7] 7.43 µM | Potency [9] 11.8 µM

C[C@]12CC[C@@H]3c4ccc(O)cc4CC[C@H]3[C@H]1CC[C@H]2O
active: Potency [1] 29.6 µM | Potency [10] 5.9 µM | Potency [11] 9.35 µM | Potency [3] 16.6 µM | Potency [13] 6.62 µM | Potency [4] 5.9 µM | Potency [14] 6.62 µM | Potency [15] 8.33 µM | Potency [5] 16.6 µM | Potency [7] 18.7 µM | Potency [8] 18.7 µM | Potency [9] 14.8 µM | Potency [17] 23.5 µM

O=C(C=CC#Cc1cccc(NS(=O)(=O)c2ccccc2)c1)NO
active: Potency [1] 1.87 µM | Potency [10] 0.372 µM | Potency [11] 1.18 µM | Potency [3] 2.35 µM | Potency [12] 2.35 µM | Potency [13] 2.09 µM | Potency [4] 5.26 µM | Potency [15] 1.18 µM | Potency [16] 0.833 µM | Potency [5] 3.32 µM | Potency [7] 2.64 µM | Potency [8] 2.35 µM | Potency [9] 0.662 µM | Potency [17] 0.833 µM

COC(=O)C1C2CC3c4[nH]c5cc(OC)ccc5c4CCN3CC2CC(OC(=O)c2cc(OC)c(OC)c(OC)c2)C1OC (stereo unspecified)
inactive: Potency [8]
active: Potency [1] 14.8 µM | Potency [10] 16.6 µM | Potency [11] 16.6 µM | Potency [3] 23.5 µM | Potency [13] 23.5 µM | Potency [5] 14.8 µM | Potency [6] 16.6 µM | Potency [7] 16.6 µM | Potency [9] 29.6 µM | Potency [17] 20.9 µM

Cn1cc(-c2ccc3ncc(Cc4ccc5ncccc5c4)n3n2)cn1
inactive: Potency [1] | Potency [2] | Potency [3] | Potency [7] | Potency [8] | Potency [17]
active: Potency [12] 2.09 µM | Potency [6] 13.2 µM

CC(C)Oc1ccc(C(=O)N[C@H](CNC(=O)CN(C)C)Cc2ccc(-c3cn4cccc([C@H](C)O)c4n3)cc2)cc1Cl
active: Potency [1] 0.59 µM | Potency [10] 0.332 µM | Potency [11] 0.418 µM | Potency [13] 20.9 µM | Potency [4] 0.105 µM | Potency [14] 0.148 µM | Potency [15] 5.26 µM | Potency [6] 23.5 µM | Potency [9] 0.132 µM | Potency [17] 1.66 µM

CS(=O)(=O)N1CCc2c(-c3cnc(N)nc3)nc(N3CCOCC3)nc21
active: Potency [1] 0.118 µM | Potency [2] 0.833 µM | Potency [3] 0.332 µM | Potency [13] 0.296 µM | Potency [4] 0.743 µM | Potency [14] 0.372 µM | Potency [15] 0.418 µM | Potency [16] 0.001 µM | Potency [5] 0.296 µM | Potency [6] 5.26 µM | Potency [8] 1.05 µM

c1ccc2c(Oc3nc(Nc4ccc(N5CCOCC5)cc4)c4ncn(C5CCCCC5)c4n3)cccc2c1
inactive: Potency [1] | Potency [3] | Potency [5] | Potency [6] | Potency [7] | Potency [8]
active: Potency [10] 14.8 µM | Potency [11] 18.7 µM | Potency [14] 18.7 µM | Potency [15] 14.8 µM
